According to PMC4336329 (PLoS ONE, 2015):
Screen size: about 310,000 compounds; about 14,000 (4.5%) showed an effect of 50% or more. Effects have a minus sign here. Only a selection was taken, and strong results are over-represented in it overall.

What follows are compounds tested against human ether-à-go-go-related gene (hERG) potassium channel (human, UniProt Q12809) (assay: primary screen, population patch clamp on CHO cells stably expressing hERG; higher = less effect of the substance).
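Note: peak tail current of the secondary pulse compared with the same well before compound.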

Chain of human ether-à-go-go-related gene (hERG) potassium channel (Q12809 whole entry, looked up): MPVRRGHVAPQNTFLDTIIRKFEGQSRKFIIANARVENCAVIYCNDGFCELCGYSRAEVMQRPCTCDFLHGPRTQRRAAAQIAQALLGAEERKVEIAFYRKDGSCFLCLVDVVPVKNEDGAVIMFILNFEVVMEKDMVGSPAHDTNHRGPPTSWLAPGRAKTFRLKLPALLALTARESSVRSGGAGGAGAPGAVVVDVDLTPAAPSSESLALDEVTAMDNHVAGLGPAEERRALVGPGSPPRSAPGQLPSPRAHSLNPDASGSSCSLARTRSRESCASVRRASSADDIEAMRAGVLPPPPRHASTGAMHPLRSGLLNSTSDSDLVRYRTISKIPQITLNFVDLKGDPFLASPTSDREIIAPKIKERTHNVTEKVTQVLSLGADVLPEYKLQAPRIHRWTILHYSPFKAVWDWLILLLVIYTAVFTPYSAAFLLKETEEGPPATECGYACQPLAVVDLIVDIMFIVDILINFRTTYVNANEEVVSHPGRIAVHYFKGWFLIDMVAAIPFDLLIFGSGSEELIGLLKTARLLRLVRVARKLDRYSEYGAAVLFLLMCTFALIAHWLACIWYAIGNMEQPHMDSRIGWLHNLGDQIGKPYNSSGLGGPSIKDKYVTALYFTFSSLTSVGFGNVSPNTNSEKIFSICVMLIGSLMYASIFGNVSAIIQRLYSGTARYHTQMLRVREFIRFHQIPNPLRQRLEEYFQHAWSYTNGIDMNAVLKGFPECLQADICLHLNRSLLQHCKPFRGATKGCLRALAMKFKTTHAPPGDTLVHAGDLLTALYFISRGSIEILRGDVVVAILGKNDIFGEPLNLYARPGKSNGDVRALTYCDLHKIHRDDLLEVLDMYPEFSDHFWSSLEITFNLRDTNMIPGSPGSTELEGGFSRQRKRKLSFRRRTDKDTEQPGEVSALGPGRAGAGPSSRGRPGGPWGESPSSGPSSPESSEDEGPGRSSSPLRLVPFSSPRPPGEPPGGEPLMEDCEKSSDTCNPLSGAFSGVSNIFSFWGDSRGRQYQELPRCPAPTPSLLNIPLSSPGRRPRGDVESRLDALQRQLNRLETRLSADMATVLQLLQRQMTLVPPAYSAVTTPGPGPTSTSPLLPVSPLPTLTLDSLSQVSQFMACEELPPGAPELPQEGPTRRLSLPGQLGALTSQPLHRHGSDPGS

Structure (SMILES)	hERG current change (%, negative = inhibition) at 10uM [%]
O=C(NC(NC(=S)Nc1ccccc1)C(Cl)(Cl)Cl)c1cccc(Cl)c1 (stereo not shown)	7.91
CC(C)(Oc1ccc(Cl)cc1)C(=O)NCC(c1ccco1)N1CCCCC1 (stereo not shown)	-20.2
CC1(C)CC(=O)c2cc(C(=O)N3CCCC(C)(C)C3)c(=O)n(-c3ccccc3)c2C1	11.5
CN(C(=O)CC1C(=O)NCCN1Cc1ccc(F)cc1Cl)C1CCCCC1 (stereo not shown)	-2.68
COc1ccc(-c2cc(C(F)F)n3ncc(C(=O)N4CCN(C(=O)c5ccco5)CC4)c3n2)cc1	-34.8
CCN(CC(=O)N1CCCC1)S(=O)(=O)c1ccc(Br)cc1	13.5
Cc1cc(NC(=O)/C=C\C(=O)O)c([N+](=O)[O-])cc1C	11.6
CCOC(=O)c1ccc(NC(=O)NS(=O)(=O)c2ccc(C)cc2)cc1	10.9
Br.N=c1n(CCN2CCCCC2)c2ccccc2n1CC(=O)c1ccc(Cl)c(Cl)c1	-72.6
Cn1nc(C(=O)Nc2ccccc2)c2c1-c1ccccc1S(=O)(=O)C2	-0.138
Cc1cccc(CSc2ccc3nnc(-c4ccccn4)n3n2)c1	-75.7
COc1ccccc1NC(=O)CCN1CCN(Cc2ccccc2)CC1	-22.3
COc1cccc(NC(=O)c2cc3c(=O)n4ccccc4nc3n(CC(C)C)c2=N)c1	-82
Cl.O.O=C(c1ccc(F)cc1)C1CCN(CCn2c(=S)[nH]c3ccccc3c2=O)CC1	-68.9
CO/N=C/c1ccc(N2CCOCC2)c([N+](=O)[O-])c1	0.313
COc1ccc(-c2nc(CN3CCC(C(=O)NC4CC4)CC3)c(C)o2)cc1OC	-12.8
Cc1ccc(S(=O)(=O)N2CCC(C(=O)NCc3ccccc3CN3CCCC3)CC2)cc1C	-68.7
COc1ccccc1NC(=O)N1CCN(c2ccc3nncn3n2)CC1	-23.1
CCOC(=O)C1(CCOC)CCN(C(=O)Cc2ccc3ccccc3c2)CC1	-0.72
COc1ccc(C(=O)N2CCN(c3ccc(NC(=O)Cc4ccccc4)cc3)CC2)cc1	-31.8
CC(=O)N1CCN(c2ccc([N+](=O)[O-])c(NCc3cccnc3)c2)CC1	-22.3
O=C(O)C(=O)O.c1cc2c(cc1OCCNC1CCCC1)CCC2	0.00128

Structure (SMILES)	hERG current change (%, negative = inhibition) at 10uM [%]
Cc1cc(C)cc(NC(=S)N2CCN(S(C)(=O)=O)CC2)c1	4.55
CCCCCCCSc1nnc(-c2ccccc2N)c(=O)[nH]1	6.86
O=C(CSc1nnc(-c2ccccn2)n1Cc1ccco1)c1ccccc1	-42.5
COc1ccccc1CNS(=O)(=O)c1csc(C(N)=O)c1	20.1
O=c1cc(CN2CCN(Cc3ccccc3)CC2)c2ccc(O)c(O)c2o1	-65.8
COc1ccccc1C(=O)NCC(=O)Nc1cccnc1	20.5
CC(CN1CCC(n2nccc2NC(=O)c2ccccc2Cl)CC1)c1ccccc1 (stereo not shown)	-68.9
CCOc1ccc(S(=O)(=O)N2CCCC(C(=O)NCc3ccco3)C2)cc1 (stereo not shown)	-4.45
COC(=O)C(NC(=O)c1ccccc1Cl)(Nc1ncc(S(=O)(=O)c2ccc([N+](=O)[O-])cc2)s1)C(F)(F)F (stereo not shown)	-32.8
OCC[n+]1c2ccccc2nc2ccc(N3CCOCC3)cc21.[O-][Cl+3]([O-])([O-])[O-]	3.86
Cc1cccc(NC(=O)CN2C(=O)/C(=C3\SC(=S)N(CC4CCCO4)C3=O)c3ccccc32)c1 (stereo not shown)	12.9
Cc1ccc(C(=O)N2CCN(C(=O)N3CCOCC3)CC2)cc1	-5.64
O=C1CCCN1CC(O)CS(=O)(=O)c1ccc(Cl)cc1 (stereo not shown)	16.7
Cn1c2ccccc2c(=O)c2c(=O)n(C3CCCCC3)c(-c3cccs3)nc21	-66.1
Cc1ccc(C(=O)N/N=C\c2ccc(-c3ccc(Cl)c(Cl)c3)o2)cn1	-44.9
CN1CCN(C(=O)C2=C[C@@H](c3coc4ccccc4c3=O)C[C@@H](OCCCCO)O2)CC1	0.749
CC1(COS(N)(=O)=O)CCCCC1	1.76
COCCN(C(=O)COC(=O)c1ccccc1Nc1ccccc1)c1c(N)n(Cc2ccccc2)c(=O)[nH]c1=O	-44.9
CCCc1nc2oc3c(=O)[nH]cnc3c2c2c1CCCC2	-56.5
CCOc1cccc(-c2c(C(=O)N/N=C(\C)c3ccncc3)nnn2-c2nonc2N)c1	-43.6
Cc1ccccc1CCN1CCCC(CN(C)C(=O)c2ccc3ncccc3c2)C1 (stereo not shown)	-30.3
CCSc1ccc2nnc(-c3cccs3)n2n1	-34

Structure (SMILES)	hERG current change (%, negative = inhibition) at 10uM [%]
COc1ccc(C2C(C(=O)Nc3cccnc3)=C(C)Nc3nc(-c4cccs4)nn32)cc1 (stereo not shown)	-39.6
Cc1ccc(C(=O)NC(C)c2ccccc2)cc1S(=O)(=O)N1CCOCC1 (stereo not shown)	-1.39
COCCNC(=S)N1CCN(C(c2ccccc2)c2ccccc2)CC1	-10.1
Cn1nnnc1SCC(=O)N1CCN(c2cccc(Cl)c2)CC1	-26.8
O=C(/C=C/c1ccc(Cl)cc1)NC(=S)NN1CCCCC1c1cccnc1 (stereo not shown)	-67
CCN1CCN(C(=O)N(c2ccccc2)c2ccccc2)CC1	11.9
O=[N+]([O-])c1ccc(S(=O)(=O)N2CCN=C2SCc2cccnc2)cc1	-68.1
CCn1cc(C(=O)N2CCCCC2)c(=O)c2cc(S(=O)(=O)N3CCC(C)CC3)ccc21	-18.4
Cc1cccc(/C=N/NC(=O)CN2CCCCCCC2)c1	-45.9
O=C(Nc1ccc2c(c1)nc1n2CCCCC1)c1cc(S(=O)(=O)N2CCOCC2)ccc1Cl	-15.5
CC(C)N1CCC(N2CCN(Cc3ccc(Oc4ncccn4)cc3)CC2CCO)CC1 (stereo not shown)	23.9
COc1ccc(C(CNC(=O)c2oc3ccccc3c2C)N2CCCC2)cc1 (stereo not shown)	-43.8
C=CCn1nc([N+](=O)[O-])nc1Sc1cccc2cccnc12	-2.55
CCn1cc(CN2CCC(n3nccc3NC(=O)C3CCCC3)CC2)c(C)n1	-12.4
COc1ccc(C2C=C(c3ccccc3)Nc3nc(CCCO)nn32)cc1 (stereo not shown)	-51.8
COc1ccc(CCN(C)CC(O)COc2c(C)ccc(C)c2C)cc1OC (stereo not shown)	-76
O=C(CCCn1c(SCc2cc(=O)n3ccccc3n2)nc2ccccc2c1=O)NCC1CCCO1 (stereo not shown)	-1.72
O=[N+]([O-])c1ccc(N2CCN(Cc3ccc(Br)o3)CC2)cc1	-65.1
CCC(=O)c1ccc(OCC(O)CN2CC(C)OC(C)C2)cc1.O=C(O)C(=O)O (stereo not shown)	14
COc1ccc(OCCC(=O)Nc2ccccc2)cc1	-6.83
CCOC(=O)C1(CCc2ccccc2)CCN(C(=O)CCc2cnn(C)c2)CC1	-51.2
CCn1c(-c2cc(-c3cc(OC)ccc3OC)nc3ccccc23)n[nH]c1=S	-10.3

Structure (SMILES)	hERG current change (%, negative = inhibition) at 10uM [%]
Cc1ccc([N+](=O)[O-])c(NC(=O)COC(=O)C2CC3CCCC(C2)C3=O)c1C (stereo not shown)	13.8
COc1ccccc1-c1c(C)nn2c(N3CCCCCC3)cc(C)nc12	-8.02
CC(C)Cn1c(N)c(C(=O)COC(=O)CC23CC4CC(CC(C4)C2)C3)c(=O)n(C)c1=O	-16.2
COc1ccc(CN2CCN(CCCc3ccccc3)CC2)c(OC)c1	-76.6
Cl.NCC(O)(c1ccc(Cl)cc1)c1ccc(Cl)cc1	-5.47
CN(C)S(=O)(=O)c1cccc(NC(=O)c2cncc(Br)c2)c1	-3.39
Cc1ccc2c(c1)nnn2C1CCN(C(=O)C2CCCCC2)CC1	-31.3
Cc1ccc(S(=O)(=O)n2c(C)nc3cc(C)ccc32)cc1	-3.01
O=C(c1cccc(C(F)(F)F)c1)C1CCCN(Cc2cccc(OCCO)c2)C1 (stereo not shown)	-47.4
COc1ccc(C(=O)N2CCCC(CCC(=O)NCc3ccc(F)c(F)c3)C2)cc1F (stereo not shown)	-22.8
COc1ccccc1C1CC(c2cccs2)=Nc2ccccc2S1 (stereo not shown)	14.4
O=C(NCCCO)C(=O)NCC1OCCCN1S(=O)(=O)c1cccs1 (stereo not shown)	-10.6
Cc1cc2n(n1)C(c1sccc1C)Nc1ccccc1-2 (stereo not shown)	-15.9
CN(CC(=O)Nc1ccc(F)c(F)c1F)C(=O)CC1OC(=O)c2ccccc21 (stereo not shown)	-27.6
O=C(c1ccc(COc2ccc(F)cc2)o1)n1cccn1	4.97
ClCc1nc2ccccc2n1Cc1ccccc1	10.6
Cc1ccc(-n2c(C)nc3ccccc3c2=O)cc1C	-52.2
O=C(OCc1ccc(Br)cc1)c1ccncc1	5.25
COC(=O)c1ccc(S(=O)(=O)N2CCC(c3nc4ccccc4o3)CC2)cc1	1.99
